Screen size: about 2,100 compounds; about 210 (10%) were called active. Roughly 53% stayed inconclusive and do not appear here. Calls come from the whole dose curve; as a rule, active = well fitted inhibition curve with a large enough effect; inconclusive = small, poorly fitted or top-dose-only effect, or effect the other way; inactive = no such curve, though single readings can be large or run the other way. The list shows a part of the results. Entries that show only a call come without a potency.
Assay: IN Cell qHTS Assay for Inhibitors of the mTORC1 Signaling Pathway in MEF (Tsc2-/-, p53-/-) Cells: Sytravon; note: nearly all actives have a fitted effect of over 60% in size
Conditions: phospho-rpS6 immunofluorescence, 24 h; series mostly up to 38.3 µM
How it was run: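 Immunofluorescence of rpS6 phosphorylation (Ser235/236) in mouse embryonic fibroblasts lacking Tsc2 and p53, after 24 h compound exposure; Hoechst-normalized signal imaged, each well scored as % active cells relative to rapamycin (7.5 nM) and DMSO controls.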
Potency is the fitted concentration of half-maximal effect.

SMILES | Potency
COc1ccc(-c2nc3cc(NC(=O)Cc4ccc(Cl)cc4)ccc3o2)cc1OC | 3.29 µM (active)
COc1ccccc1CNC(=O)c1ccc2c(c1)CCN2S(=O)(=O)c1ccccc1 | inactive
CCOc1ccc(OCC)c(NS(=O)(=O)c2ccc(-c3coc(C)n3)cc2)c1 | inactive
CN1CCc2c(sc(NC(=O)CSc3ccc(F)cc3)c2-c2nc3ccccc3s2)C1 | inactive
O=C(CSCc1ccc(F)cc1)N1CCc2c([nH]c3ccccc23)C1c1ccc(Cl)cc1 (stereo not given) | inactive
CSc1cccc(NC(=O)Cn2cnc(S(=O)(=O)N3CCCC3)c2)c1 | inactive
COc1ccc(-c2nc(SCC(=O)Nc3ccc4c(c3)OCO4)c(-c3ccc(OC)cc3)[nH]2)cc1 | inactive
CC1CCCCN1CC(=O)N1CCCc2c1c(=O)oc1ccc(OCc3ccccc3)cc21 (stereo not given) | 13.1 µM (active)
CCOc1cc(CNCCSc2nnnn2-c2ccccc2)ccc1OC | inactive
CCCCN(C)CCNC(=O)Cn1ncc2c3ccccc3n(CCC)c2c1=O | inactive
Cc1nn(C)c2c1c(C(F)(F)F)cc(=O)n2CC(=O)N1CCC(C)CC1 | inactive
COc1ccc(-n2c(SCCC(C)C)nc3sc4c(c3c2=O)CC(C(C)C)OC4)cc1 (stereo not given) | inactive
CC1CCCCN1S(=O)(=O)c1cc2c(=O)nc3ccccn3c2cc1Cl (stereo not given) | inactive
CCOc1cc(C2C(C(=O)OC)=C(C)NC3=C2C(=O)c2ccccc23)cc(Br)c1OCC (stereo not given) | inactive
CSc1ccc(CCNS(=O)(=O)c2cc(-c3cc(C)no3)ccc2C)cc1 | inactive
CCCCCn1c(=N)n(CC(O)COc2cccc(C)c2)c2ccccc21 (stereo not given) | 2.61 µM (active)
CCOC(=O)C1CCN(C(=O)CSc2c3c(nc4ccc(Cl)cc24)CCCC3)CC1 | inactive
Cc1nnc(NC(=O)c2nc(S(=O)(=O)Cc3ccccc3)ncc2Cl)s1 | 16.5 µM (active)
Oc1cccc(Nc2nc(-c3ccccc3)nc3ccccc23)c1 | inactive
COc1ccc(-n2cc(C(=O)N(CCN(C)C)Cc3ccccc3)c3ccccc3c2=O)cc1 | inactive
CCOC(=O)CSc1nc(-c2ccccc2)cc(C(F)(F)F)c1C#N | 9.27 µM (active)
Cc1ccc(Nc2cc(C)nc3nc(Cc4ccc(Cl)cc4)nn23)cc1 | inactive
CC(C)Cc1cc(C(=O)NCc2ccc(Cl)cc2)no1 | inactive
CCCCOc1cccc(C(=O)N2CCN(CCc3ccncc3)CC2)c1 | inactive

SMILES | Potency
COc1cc(S(=O)(=O)NCCc2c(C)[nH]c3ccccc23)c(C)cc1C | inactive
O=C1CC(c2ccccc2)Cc2[nH]c(=O)c(-c3nc(-c4cccc(Cl)c4)cs3)cc21 (stereo not given) | inactive
Cc1ccccc1OCC(O)Cn1c(=N)n(CCN2CCCCC2)c2ccccc21 (stereo not given) | 5.85 µM (active)
CC(=O)N1CCOc2cc(S(=O)(=O)Nc3c(C)cccc3C(C)C)c(Cl)cc21 | inactive
Cc1ccc(Sc2c(C)nn(C(=O)COc3ccccc3)c2C)cc1 | 6.56 µM (active)
COc1ccc(-n2nnc(-c3nsc(NC(=O)c4ccc(C)c(C)c4)n3)c2C)cc1Cl | inactive
Nc1c(C(=O)Nc2ccccc2F)sc2nc3c(cc12)CCCCCC3 | inactive
CCCC(=O)Nc1nnc(SCc2cc(=O)c3ccc(C)cc3[nH]2)s1 | 3.69 µM (active)
Cc1ccc(CNC(=O)Cn2cc(S(=O)(=O)Cc3ccccc3F)c3ccccc32)cc1 | 18.5 µM (active)
COc1cc(OC)cc(C(=O)Nc2cc3nn(-c4ccccc4)nc3cc2Cl)c1 | inactive
CCCNC(=O)c1ccc2c(c1)N=C(CCC)c1ccccc1S2 | inactive
Cc1ccccc1CN1C(=O)C(O)(CC(=O)c2ccccc2)c2cc(Cl)ccc21 (stereo not given) | inactive
CC1=Nc2cc(C(=O)NC(C)C)ccc2Sc2ccc(C)cc21 | inactive
CC(C)c1ccc(S(=O)(=O)Nc2ccc3oc4c(c3c2)C(=O)CC(C)(C)C4)cc1 | inactive
O=C(Nc1ccc(F)cc1F)c1noc2c1CCc1ccccc1-2 | inactive
CCC(C)S(=O)(=O)c1oc(-c2ccc(F)cc2)nc1S(=O)(=O)c1ccc(F)cc1 (stereo not given) | 1.04 µM (active)
COc1ccc(Cn2ccc3nc(C)c(C(=O)N4CCN(c5ccc(OC)cc5)CC4)cc3c2=O)cc1 | inactive
COc1ccc(S(=O)(=O)N(C)Cc2nc(-c3cccc(C)c3)no2)cc1 | inactive
COc1ccc(N2C(=O)CCSC23C(=O)N(Cc2ccc(F)cc2)c2ccccc23)cc1Cl (stereo not given) | inactive
O=C(COC(=O)c1cccc(NC(=O)c2ccc(Br)cc2)c1)c1ccc(Br)cc1 | inactive
COc1ccccc1NC(=O)c1c(NCc2ccc(C)o2)sc2c1CCC(C)C2 (stereo not given) | inactive
O=c1[nH]c(SCc2ccc(Br)cc2)nc2c1CCCC2 | inactive
O=C(CCn1cnc2onc(-c3ccc(F)cc3)c2c1=O)Nc1ccc(F)c(Cl)c1 | inactive
O=C(CC1(O)C(=O)N(Cc2ccccc2)c2ccc(Br)cc21)c1ccccc1 (stereo not given) | 16.5 µM (active)

SMILES | Potency
CC(C)c1ccc(NC(=O)c2cc(S(=O)(=O)NCCc3ccccc3)ccc2F)cc1 | inactive
Cc1ccc(-c2nc3ccc(Cl)cn3c2Nc2ccccc2C)s1 | inactive
CCN(CC)CCNC(=O)c1cn(CCOC)c(=O)c2c1c1ccccc1n2C | inactive
Cc1ccc(CN2C(=O)C(O)(c3c(C)[nH]c4ccccc34)c3ccccc32)cc1 (stereo not given) | inactive
CS(=O)(=O)c1ncc(Cl)c(C(=O)N(Cc2ccc(Cl)cc2)Cc2ccco2)n1 | 2.33 µM (active)
Cc1ccc(C)c(Cn2c(=O)n(CCCCCC(=O)NCc3ccc4c(c3)OCO4)c(=O)c3sccc32)c1 | inactive
COc1ccccc1CNC(=O)C(=O)NCC(c1cccnc1)N1CCN(c2ccc(F)cc2)CC1 (stereo not given) | inactive
N=c1n(CCN2CCCCC2)c2ccccc2n1CC(O)COc1ccc(Cl)cc1Cl (stereo not given) | 2.61 µM (active)
COc1ccc(OC)c(Nc2ncnc3c2cnn3-c2cccc(Cl)c2)c1 | inactive
CCCC(=O)Nc1cccc(-c2cn3c(C)csc3n2)c1 | inactive
COc1ccc(-n2ncc(C(=O)N3CCN(C4CCCCC4)CC3)c2C2CCN(C(=O)OC(C)(C)C)CC2)cc1 | inactive
COc1ccccc1NC(=O)C1=C(C)Nc2nc(-c3ccco3)nn2C1c1cccc(C)c1 (stereo not given) | inactive
Cc1cccc(C(=O)Nc2c(C(=O)NCc3ccc(Cl)cc3)sc3nc(C)cc(C)c23)c1 | inactive
COc1cc(CNC(=O)c2ccc3nc(Cc4ccccc4)oc3c2)cc(OC)c1OC | inactive
Cc1ccc(-c2csc(-c3cc4c([nH]c3=O)CC(c3ccccc3)CC4=O)n2)cc1 (stereo not given) | inactive
COc1ccc(C2(Nc3cccc(C(=O)O)c3C)C(=O)c3ccccc3C2=O)cc1 | inactive
CCOc1cccc(NC(=O)CSc2ncc(-c3ccc(Cl)cc3)[nH]2)c1 | inactive
CCC1=Nc2cc(C(=O)NC3CCC(C)CC3)ccc2Sc2ccc(C)cc21 (stereo not given) | inactive
O=C(Nc1ccc(F)cc1)Nc1nnc(SCC(=O)N2CCCCC2)s1 | inactive
COC(=O)CN1C(=O)C(O)(CC(=O)c2ccc(F)cc2)c2ccccc21 (stereo not given) | inactive
CCOc1ccc(N2C(=O)c3[nH]nc(-c4ccc(OC)cc4)c3C2c2cccs2)cc1 (stereo not given) | inactive
O=C(NCC1CCN(Cc2cccc(Cl)c2)CC1)Nc1ccc(F)c(Cl)c1 | inactive
CCCOc1ccc(CNC(=O)CCCn2nc(C)c3sc4ccccc4c3c2=O)cc1 | inactive
Cc1cc(NC(=O)C2CCC(CNS(=O)(=O)c3ccc(Br)s3)CC2)ccc1Br (stereo not given) | inactive

SMILES | Potency
Cc1nn(C)c2c1c(-c1ccccc1)cc(=O)n2Cc1ccccc1C#N | inactive
Cc1ccc(Cl)cc1NC(=O)CCn1cnc2ccccc2c1=O | inactive
Cc1ccc(NCc2cc3cc4c(cc3n(CC(=O)Nc3ccc(C)cc3)c2=O)OCCO4)cc1 | 4.65 µM (active)
Cc1ccccc1OCc1cc(=O)n2c(-c3ccccc3)csc2n1 | inactive
CN1CCc2c(sc(NC(=O)CSc3ccccc3)c2-c2nc3ccccc3s2)C1 | inactive
Cc1ccc(NC(=O)c2c(C)oc3ccc(O)c(CN(C)Cc4ccccc4)c23)c(C)c1 | inactive
O=C(Nc1cc(Cl)cc(Cl)c1)c1cc(S(=O)(=O)NC2CCCC2)ccc1F | inactive
CSc1ccc(CCNC(=O)CCn2c(=O)c3cccn3c3ccc(F)cc32)cc1 | inactive
CCC1CCCCN1CCCNC(=O)c1cc2c(Cl)nc3ccccc3c2s1 (stereo not given) | 14.7 µM (active)
Oc1c(C(Nc2ccccn2)c2ccccc2F)ccc2cccnc12 (stereo not given) | inactive
CCN(C(=O)c1cc2c(=O)oc3ccc(C)cc3c2s1)c1ccccc1F | inactive
O=C(Cn1cc(SCc2ccc(F)cc2)c2ccccc21)N1CCCCCC1 | inactive
Cc1ccc(OCC(=O)Nc2ccc3nc(Nc4cccc(Cl)c4)cc(C)c3c2)cc1 | 14.7 µM (active)
CCCCN(CC)CCCNC(=O)c1ccc2c(c1)N(Cc1ccc(C)cc1)C(=O)c1ccccc1S2 | inactive
Brc1ccc(Nc2c3c(nc4nncn24)CCC3)cc1 | 10.4 µM (active)
CCCCNC(=O)c1cc(-c2cccnc2)nc2ccc(S(=O)(=O)NCCCC)cc12 | inactive
CC1=Nc2cc(C(=O)NC3CCCC3)ccc2Sc2ccc(Br)cc21 | inactive
Cc1ccc(NC(=O)c2nc(S(=O)(=O)Cc3cccc(C)c3)ncc2Cl)cc1 | 6.56 µM (active)
CCc1ccc(C(=O)c2cnc3ccc(F)cc3c2S(=O)(=O)c2ccccc2)cc1 | 4.65 µM (active)
O=C1c2[nH]nc(-c3ccccc3O)c2C(c2ccc(Cl)cc2)N1Cc1ccco1 (stereo not given) | inactive
Cc1ccccc1C1CC(=O)Nc2ccc3ccccc3c21 (stereo not given) | inactive
CCCCOc1ccc(CN2C(=O)C(=O)c3cc(Br)cc(C)c32)cc1OC | 5.85 µM (active)
CCS(=O)(=O)c1ncc(Cl)c(C(=O)NCc2ccccc2)n1 | 3.29 µM (active)
